Screening data from PubChem BioAssay.
PfHsp40 rescue = compounds rescuing yeast from Plasmodium falciparum HSP40 toxicity; S. cerevisiae expressing PfHsp40, growth rescue, ATP luminescence; growth rescue, % at 12.5 µM; 340,000 tested, 0.68% active; AID 504582; in the data active means growth rescue above about 28%, passing the limit was not always enough;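 further: yeast W303a lacking pdr1 and pdr3 grown in galactose medium; growth measured after three days at 30 °C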
MazEF act = MazEF (E. coli) toxin RNase activation. FAM/BHQ RNA-DNA oligo cleavage fluorescence, 5 h. activation, % at 20 µM. 350,000 tested, 0.32% active; in the data active means activation above about 50%
Target sequence (P0AE70 whole entry, looked up): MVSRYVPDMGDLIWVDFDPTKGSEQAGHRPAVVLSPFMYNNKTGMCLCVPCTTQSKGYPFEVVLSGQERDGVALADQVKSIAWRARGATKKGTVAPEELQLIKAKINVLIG
BH1578 lux ind = quorum light induction in luxS cqsA deficient V. cholerae | V. cholerae BH1578 lux reporter, luminescence, 6 h | activation, % at 18.7 µM | 350,000 tested, 0.16% active; in the data active means activation mostly above about 9.7%, no sharp cut-off
DUSP3 inh = inhibitors of human VHR1 phosphatase (DUSP3); recombinant VHR phosphatase, pNPP absorbance; P51452; inhibition, % at 13.3 µM; 290,000 tested, 0.52% active; in the data active means inhibition above about 50%
Target sequence (P51452 whole entry, looked up): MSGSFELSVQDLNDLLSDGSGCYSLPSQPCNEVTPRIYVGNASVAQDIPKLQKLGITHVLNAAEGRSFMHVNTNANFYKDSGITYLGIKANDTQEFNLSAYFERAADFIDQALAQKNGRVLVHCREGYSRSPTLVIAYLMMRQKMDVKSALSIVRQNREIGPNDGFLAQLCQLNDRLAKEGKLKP
SARS 3CLpro inh = SARS-CoV 3CLpro protease inhibition; P0C6X7; recombinant SARS-CoV 3CLpro, quenched FRET peptide cleavage; inhibition, % at 6 µM; 290,000 tested, 0.14% active; AID 1706; in the data active means inhibition above about 12%
BJeLR lethal = kills HRASV12-expressing BJeLR cells; 300,000 tested, 0.17% active; BJeLR (HRASV12) viability, CellTiter-Glo ATP luminescence, 48 h; AID 1554; inhibition, % (no concentration beside the values); in the data active means inhibition above about 50%
An asterisk follows results filed as active. The list is not random: actives were taken first. Their share in the collection is about 1.7%.

What do the screens show for `COC(=O)c1ccc(OCC(=O)Nc2ccsc2C(=O)OC)cc1`?
PfHsp40 rescue: 0; MazEF act: -32; BH1578 lux ind: 0; DUSP3 inh: 26; SARS 3CLpro inh: 1; BJeLR lethal: -1

Results for Cc1cccc(N2CCN(C(=O)C3CCN(S(=O)(=O)N4CCOCC4)CC3)CC2C)c1 (configuration not stated) ?
PfHsp40 rescue: 1; MazEF act: -2; BH1578 lux ind: 0; DUSP3 inh: -7; SARS 3CLpro inh: 8; BJeLR lethal: 6

What do the screens show for `CC(=O)/C(C#N)=C1\NC(=O)C(Cc2cc(Cl)ccc2Cl)S1` (configuration not stated)?
PfHsp40 rescue: 0; MazEF act: 6; BH1578 lux ind: -1; DUSP3 inh: -5; SARS 3CLpro inh: 4; BJeLR lethal: 28

Results for Cc1cccc(Cc2nnc(CCC(=O)N(C)C3CCOC3)o2)c1 (configuration not stated) ?
PfHsp40 rescue: -1; MazEF act: 5; BH1578 lux ind: inactive; DUSP3 inh: 30; SARS 3CLpro inh: -2; BJeLR lethal: 2

What do the screens show for `Nc1nc(SCc2ccc(Cl)cc2Cl)n[nH]1`?
PfHsp40 rescue: 0; MazEF act: 15; BH1578 lux ind: 0; DUSP3 inh: 18; SARS 3CLpro inh: 1; BJeLR lethal: -15

How did COc1ccccc1N(C(=O)CCl)c1cn(C(C)=O)c2ccccc12 do in these assays?
PfHsp40 rescue: 0; MazEF act: 1; BH1578 lux ind: -1; DUSP3 inh: 4; SARS 3CLpro inh: 2; BJeLR lethal: 65*

How did COCCNC(=S)N/N=C(\C)CCc1ccc2c(c1)OCO2 do in these assays?
PfHsp40 rescue: 35*; MazEF act: 7; BH1578 lux ind: 1; DUSP3 inh: 9; SARS 3CLpro inh: 1; BJeLR lethal: 4

How did COc1cccc(-n2nc(C#N)c(Cl)cc2=O)c1 do in these assays?
PfHsp40 rescue: 52*; MazEF act: -1; BH1578 lux ind: 0; DUSP3 inh: 27; SARS 3CLpro inh: 1; BJeLR lethal: -29

Results for O=C1c2[nH]nc(-c3ccccc3O)c2C(c2ccccc2)N1Cc1ccco1 (configuration not stated) ?
PfHsp40 rescue: 0; MazEF act: 4; DUSP3 inh: -4; SARS 3CLpro inh: 3; BJeLR lethal: 3

What do the screens show for `CC(C)C[C@H](NC(=O)c1[nH]cnc1C(=O)N[C@@H](Cc1ccccc1)C(=O)OC(C)(C)C)C(=O)OCc1ccccc1`?
PfHsp40 rescue: -2; MazEF act: -9; BH1578 lux ind: inactive; DUSP3 inh: 1; SARS 3CLpro inh: 3; BJeLR lethal: 9

Results for Clc1ccc(N2CCN(c3ncnc4c3oc3ccccc34)CC2)cc1 ?
PfHsp40 rescue: 0; MazEF act: 15; BH1578 lux ind: 5; DUSP3 inh: 50*; BJeLR lethal: -1

What do the screens show for `O=C1C=CC(=O)C2C1C1(Cl)C(Cl)=C(Cl)C2(Cl)C1(Cl)Cl` (configuration not stated)?
PfHsp40 rescue: 54*; MazEF act: 2; BH1578 lux ind: inactive

Results for O=C(NCC1CC1)C1Cc2c(-c3ccccc3Oc3ccccc3)ccnc2O1 (configuration not stated) ?
BH1578 lux ind: -1

Results for CCCN1C(=O)/C(=C/c2c(NCCCOC(C)C)nc3c(C)cccn3c2=O)SC1=S ?
PfHsp40 rescue: 0; MazEF act: 436*; BH1578 lux ind: inactive; DUSP3 inh: 29; SARS 3CLpro inh: -1; BJeLR lethal: 3

What do the screens show for `CCOc1ccc(C(=O)COC(=O)c2nc3nccc(C)n3n2)cc1`?
PfHsp40 rescue: 1; MazEF act: 2; BH1578 lux ind: inactive

What do the screens show for `C(=N\Nc1ncnc2sc3c(c12)CCC3)/c1ccncc1`?
PfHsp40 rescue: -1; MazEF act: 11; BH1578 lux ind: -2; DUSP3 inh: 50*; SARS 3CLpro inh: -14; BJeLR lethal: -11

How did O=C(Nc1cccc(Cl)c1)Nc1ccccc1C(=O)O do in these assays?
PfHsp40 rescue: -1; MazEF act: -4; BH1578 lux ind: 0; DUSP3 inh: -13; SARS 3CLpro inh: 4; BJeLR lethal: 19

Results for COc1cccc(NC(=O)CNC(=O)N2CC(=O)Nc3ccccc32)c1 ?
PfHsp40 rescue: -1; MazEF act: -7; BH1578 lux ind: -3; DUSP3 inh: 57*; SARS 3CLpro inh: 2; BJeLR lethal: -1
